# Screening data (PubChem BioAssay)
# KAT2A inh: blocks human GCN5L2 histone acetyltransferase. Q92830. GCN5L2 HAT assay, ThioGlo1 CoA-SH fluorescence. Potency, µM (top dose mostly 58.9 µM), inactives show top-dose activity change, negative = inhibition, usual class: inhibitors. actives 0.21% (n = 390,000). AID 504327; further: potency means the concentration at half of the fitted maximal effect; on the % scale 0 is the no-effect control and ±100 the full control effect
#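 Free CoA generated was detected with ThioGlo1 (50uM) fluorescence at Ex340nm/Em540nm, read immediately and after 20 min at room temperature. Enzyme, 20 nM in HEPES pH 7.5 buffer, saw compounds 15 min before adding 75uM H3(1-25) peptide and 70uM acetyl-CoA.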
# PI5P4K alpha inh: inhibitors of human PI5P4K alpha | AID 652105 | max response, % | P48426 | actives 1.2% (n = 330,000) | PI5P4Kalpha enzyme, ADP-Glo luminescence, 60 min; stronger effect = lower value; active means max response of -50% or lower; inconclusive means between -30% and -50%; inactive means -30% or higher; further: value at the top dose of about 77 µM; on the % scale 0 is the no-effect control and ±100 the full control effect
#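 Luminescence from ADP-Glo served as readout of PI5P4Kalpha activity in a qHTS format. Reaction: enzyme, substrate, compound, ATP at 5 microM final, 60 min at RT.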
# HP1b chromo inh: inhibitors of HP1-beta chromodomain binding to methylated histone tails; AlphaScreen HP1-beta / biotin-H3K9me3 peptide binding; Potency, µM (top dose mostly 114 µM), without a hit: at the top dose activity change, negative = inhibition, most hits filed as inhibitors; P83916; actives 0.56% (n = 390,000); AID 540317; further: potency means the concentration at half of the fitted maximal effect; nearly all actives have a fitted effect of over 70% in size
#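 AlphaScreen: HP1-beta (50 nM) preformed 30 min with biotin-H3(1-18)K9me3 peptide (50 nM) in PBS pH 7.4, 0.01% Tween-20. Compound added for 30 min at RT, then streptavidin donor/nickel chelate acceptor beads (10 ug/mL) for 30 min.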
# BAZ2B block: BAZ2B (human) inhibition; Q9UIF8; AlphaScreen BAZ2B-H3K14Ac peptide displacement; Potency, µM (doses to about 114 µM), for inactives: at the highest dose activity change, negative = inhibition, hits mostly inhibitors; actives 4.4% (n = 360,000); further: potency means the concentration at half of the fitted maximal effect; on the % scale 0 is the no-effect control and ±100 the full control effect; nearly all actives have a fitted effect of over 60% in size
#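 Compounds, titrated to a top concentration of 110 uM, were incubated 30 min at room temperature with preformed BAZ2B/acetyl-K14 H3 peptide complex (50 nM each). Proximity signal was measured by AlphaScreen after 20 min with beads.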
# PLK1 PBD inh: PLK1 (human) polo-box domain binding inhibition; Plk1 PBD binding of FITC phosphopeptide, fluorescence polarization; P53350; Potency, µM, inactives show max response, negative = inhibition, most hits filed as inhibitors; actives 2.8% (n = 360,000); further: potency means the concentration at half of the fitted maximal effect; series mostly up to about 57 µM; on the % scale 0 is the no-effect control and ±100 the full control effect; nearly all actives have a fitted effect of over 65% in size
# JMJD2A Tudor inh: blocks the human JMJD2A Tudor domain | O75164 | Potency, µM (doses to about 114 µM), for inactives: at the highest dose activity change, negative = inhibition, hits mostly inhibitors | AlphaScreen JMJD2A-Tudor / H3K4me3 peptide binding | actives 4.4% (n = 390,000) | AID 504339; further: potency means the concentration at half of the fitted maximal effect; on the % scale 0 is the no-effect control and ±100 the full control effect; nearly all actives have a fitted effect of over 50% in size
# Active calls of the source: *; u = inconclusive; x = not tested or not shown; [ ] = dose if it differs, or a comment. A selection: hits, their analogues and other compounds. The true share with any hit is near 7%. Unless noted, the call rests on the fitted dose curve; in most records, active means well fitted curve in the direction sought with a large enough effect; inconclusive means small, poorly fitted or top-dose-only effect, or another doubt; inactive means no such curve, though single readings can be large; an effect the other way counts as inactive or inconclusive.
SMILES,KAT2A inh,PI5P4K alpha inh,HP1b chromo inh,BAZ2B block,PLK1 PBD inh,JMJD2A Tudor inh
CCOC(=O)C1CCCCN1Cc1cccc(OC)c1OC (configuration not stated),-6%[0.501 µM],x,u,u,-1%,5.6µM*
COc1ccc(C)cc1NC1(c2ccccc2)C(=O)c2ccccc2C1=O,-3%,x,u,u,x,28µM*
Cc1ccc(Nc2nnc(SCC(O)=C(C#N)c3nc4ccccc4[nH]3)s2)c(C)c1,x,u,12%,x,-25%,-29%
CC(C)[C@H](NS(=O)(=O)c1ccccc1F)C(=O)NC1CCCCC1,1%,12,25%,x,1%,-3%
CCNC(=O)NC(=O)CSc1ccc(S(=O)(=O)N2CCCCC2)cn1,-2%,-4,44%,4%,-4%,-5%
CCN(CC)C(=O)CSc1nc2c(sc(=S)n2CC)c(=O)n1-c1ccccc1,-3%,1,25%,0%,-4%,-12%
Oc1ccc(-c2cnns2)c(O)c1,-8%,3,u,-24%,u,0.79µM*
O=C1C2CCCCC2C(=O)N1c1ccc(NC2CCN(Cc3ccccc3)CC2)c([N+](=O)[O-])c1 (configuration not stated),-4%,1,u,40µM*,-1%,45µM*
Oc1c(I)cc(Cl)c2cccnc12,-6%,u,4%,40µM*,-24%,79µM*
NC(=O)c1ccsc1NC(=O)COC(=O)c1ccc(Cl)nc1,2%,-2,18%,17%,-5%,-13%
O=c1[nH]c2ccc(N=Cc3c(O)ccc4cc(Br)ccc34)cc2[nH]1,-6%,-14,0%,u,u,45µM*
CC(=O)c1ccc(OC2(C)CCN(CCOc3ccc(C)cc3)C2)cc1 (configuration not stated),x,3,x,x,-20%,x
Oc1cccc(Nc2ncnc3ccccc23)c1,0%,x,33%,2%,-3%,-4%
CCc1ccc(-n2c(C)nnc2SCc2nc(-c3ccc(OC)cc3)no2)cc1,-2%,x,30%,-14%,x,-27%
CCCn1ccc2c(OCC(=O)NCc3ccccc3Cl)cccc2c1=O,-7%,x,97%,15%,x,-6%
CCN1CCN(C(c2ccc(SC)cc2)c2c(O)cc(C)n(Cc3ccco3)c2=O)CC1 (configuration not stated),-7%,x,-13%[57 µM],-13%,x,79µM*
Cc1ccc([C@@H]2CC=C(C(=O)O)[C@H](c3ccc(Cl)cc3)N2S(=O)(=O)c2ccccc2C)cc1,-24%,0,15%,x,21µM*,-25%
CC1(c2ccccc2)CC(C)(C)N2C(=O)C3(C(C#N)=C(N)Oc4cc(O)ccc43)c3cccc1c32 (configuration not stated),-9%,x,u,-38%,-1%,u
CCCN1C(=S)SC(C)(C)C1/[N+]([O-])=C/c1cccnc1 (configuration not stated),-2%,2,-10%,-16%,24µM*,-18%[11.4 µM]
CCCCn1c(N)c(N(CCOC)C(=O)c2cccc(S(=O)(=O)N3CCCCCC3)c2)c(=O)[nH]c1=O,-16%,-6,17%,-5%,2%,4%
COc1ccc(C(=S)NCS(=O)(=O)c2ccc(C)cc2)cc1,-6%,2,-29%,u,19µM*,-27%
O=c1c(Cc2c(F)cccc2Cl)c(O)ccn1C1CCCCCC1,-9%,0,46%,u,-8%,-5%
O=C(/C=C\c1ccccc1)Nc1ccc(NC(=O)c2ccco2)cc1,2%,u,u,-9%,3.4µM*,10µM*
COc1ccc(/C=N/Nc2ncccc2[N+](=O)[O-])c(OC)c1,-5%,-21,u,40µM*,-5%,50µM*
COc1ccc([C@@H]2CC=C(C(=O)O)[C@H](c3cccc(Cl)c3)N2S(=O)(=O)c2ccccc2C)cc1,-9%,-4,31%,-5%,-17%,-18%
SMILES,KAT2A inh,PI5P4K alpha inh,HP1b chromo inh,BAZ2B block,PLK1 PBD inh,JMJD2A Tudor inh
O=C(O)CCc1nn2c3ccccc3n(Cc3ccccc3F)c2nc1=O,0%,3,u,-11%,27µM*,u
CCOc1ccc(NC(=O)CCNS(=O)(=O)c2ccc3c(c2)CC(C)N3C(C)=O)cc1 (configuration not stated),-6%,u,15%,-14%,3µM*,25µM*
Cc1ccc(CSc2nnc(-c3ccncc3)n2N)cc1,-7%,0,38%,5%,4%,-6%
CCOC(=O)C1CCN(c2ncnc3c2c(-c2ccccc2)cn3-c2ccc(C)c(Cl)c2)CC1,-2%,x,-5%,-1%,x,-19%
CCOCc1nnc(NC(=O)CSc2ccccc2)s1,-12%,-12,25%,7%,u,4%
COc1cc(/C=N/Nc2ccc(C(=O)O)cc2)ccc1O,-21%,-19,50µM*,50µM*,-26%,u
COc1ccc(C(=O)O)cc1S(=O)(=O)NCCc1ccccn1,21%,-7,20%,-25%,-10%,-8%
CN1C(=O)c2ccccc2C(C(=O)O)C1c1cccc(F)c1 (configuration not stated),1%,5,9%,-6%,30µM*,-21%[11.4 µM]
ClC1(Cl)CC1CSc1nnc(-c2ccncc2)o1 (configuration not stated),-12%,4,89%,2%,-3%,3%
O=C(Cn1ncc2c3ccccc3n(Cc3cccc(Cl)c3)c2c1=O)NCCCN1CCCCC1,-18%,x,31%,-19%,x,-27%
Cc1ccc(NC(=O)N/C=C/c2ccc(Cl)cc2)cc1,-9%,-17,7%,-36%[57.1 µM],27µM*,-22%[11.4 µM]
Cn1cc(CN2CCC(C(=O)NC(c3ccc(F)cc3)c3ccc4ccccc4n3)CC2)c2ccccc21 (configuration not stated),x,-18,x,x,1%,x
Cc1cc(C(=O)CSCCCn2c(=O)[nH]c3ccccc32)c(C)n1C,-6%,-15,-15%,u,-21%,50µM*
Cc1ccccc1OCCNc1cc(N2CCCCC2)ccc1[N+](=O)[O-],-8%,1,u,u,0%,u
CCN(C(=O)CSc1nnc(C2CC2)n1-c1ccccc1)C1CCS(=O)(=O)C1 (configuration not stated),4%,-1,32%,9%,-4%,-3%
Cc1ccc(C2Cc3cc(O)c(O)cc3CN2)cc1 (configuration not stated),x,3,u,x,-7%,8.9µM*
CCC(C)Nc1nc(N)c([N+](=O)[O-])c(N2CCCCCC2)n1 (configuration not stated),1%,-9,-28%,50µM*,-7%,u
COc1ccc(C(=O)COC(=O)c2ccccn2)cc1OC,0%,0,24%,u,-3%,-25%
CC(=O)c1ccc(NC(=O)CSc2nccn2Cc2ccc3c(c2)OCO3)cc1,0%,x,8%[57 µM],u,x,-32%
